In all, about 48,000 compounds went through this assay and about 13,000 (27%) showed an effect of 50% or more. The list shows a part of the results.
test system: Wolbachia pipientis; test: Anti-Wolbachia Cell-Based Screen; type: functional; set-up: scale not given: in the data most compounds retested in dose-response had high values; settings: 5 µM

Row | Compound | Percent Effect [%]
1 | Cc1cccc2cc(CN3CCCN4CCC[C@H]4C3)c(=O)[nH]c12 | -11.16
2 | Cc1cc(CN2CC[C@H]3C[C@@H](c4nc(C5CC5)cs4)O[C@@H]3C2)no1 | 106.4
3 | CN1CCc2c(CNC(=O)c3nccn3C)cncc2C1.Cl.Cl.Cl | 16.49
4 | CN1CCN(S(=O)(=O)C2CC2)Cc2cccnc21 | 113.9
5 | OCCN1CCC(F)(F)C2(CCN(c3cccnc3)C2)C1 (stereo unspecified) | 103.9
6 | CCn1ccnc1CN1CCCN(C(=O)Cc2ccc(F)cc2)CC1 | 115.9
7 | Cc1noc(C)c1CN1CC[C@H]2[C@H]1CCN2CC1CCOCC1.O=C(O)C(F)(F)F.O=C(O)C(F)(F)F | 115.6
8 | O=C(O)C(F)(F)F.c1cnc(NC[C@@H]2CCC[C@@H]3CN(Cc4cccnc4)C[C@@H]32)nc1 | -1.894
9 | Cc1c(CC(=O)N2CCN(CC(F)(F)F)CC2)nnn1-c1ccccc1 | -7.021
10 | COCC1CC2(CCN(Cc3ccccn3)CC2)CN1C(C)C (stereo unspecified) | -12.67
11 | Cc1cccc(CN2CC[C@@H]3[C@@H]2CCN3C(=O)c2ccno2)n1.O=C(O)C(F)(F)F.O=C(O)C(F)(F)F | -0.9424
12 | CC1CCN(C[C@H]2CN3CC[C@H]2C[C@@H]3CNC(=O)c2ccco2)CC1 | -5.154
13 | Cc1noc(C)c1C(=O)N1CCC2(CC1)c1nc[nH]c1CCN2C | 14.77
14 | O=C(NCC1CC1)[C@@H]1C[C@@H]2OCCN[C@@H]2C1.O=C(O)C(F)(F)F | 8.68
15 | Cc1nc(C2(NCc3cc(C#N)ccc3F)CCCCC2)no1 | 11.5
16 | CC(C(=O)N1CCCC1)N1CCCN(C(=O)Oc2ccccc2)CC1 (stereo unspecified) | 21.65
17 | CCCOc1ccc(C2SCC(=O)Nc3c2c(=O)[nH]n3C(C)C)cc1 (stereo unspecified) | 107.1
18 | Cc1ccc(CN2C[C@@H](OCc3ccccn3)[C@H]3COC[C@H]32)o1.O=C(O)C(F)(F)F.O=C(O)C(F)(F)F | 91.93
19 | CCC(O)CN1CCN(C(=O)Cc2cc(C)ccc2OC)CC1 (stereo unspecified) | 134
20 | Cc1nc(NCc2ccco2)nc2c1COCC21CCNC1.O=C(O)C(F)(F)F (stereo unspecified) | -14.58
21 | Fc1cccnc1N1CCC2(CNCCC2(F)F)C1 (stereo unspecified) | 8.279

Row | Compound | Percent Effect [%]
22 | COc1cc(N2CCC[C@]3(C(=O)O)CN(C(C)C)C[C@@H]3C2)ncn1.O=C(O)C(F)(F)F | 8.121
23 | OCCCN(CCc1cccc(F)c1)C1CC1 | 110
24 | Cc1noc([C@@H]2C[C@H]3OCC[C@H]3N(C(C)C)C2)n1.O=C(O)C(F)(F)F | 82.77
25 | Cc1oc(-c2ccco2)nc1CC(=O)N1CCN(CC(C)(C)O)CC1 | -7.111
26 | CC[C@@H]1N(Cc2ccncc2)CCC[C@]12CCC(=O)N2CCOC.O=C(O)C(F)(F)F.O=C(O)C(F)(F)F | 102.9
27 | CC(Cc1c(F)cccc1F)NC(=O)CSCC(N)=O (stereo unspecified) | -4.817
28 | O=C(O)CC(O)(CC(=O)O)C(=O)O.O[C@@]1(c2ccccn2)CC[C@H]2CN(Cc3cccc(Cl)c3Cl)C[C@H]21 | -2.173
29 | Cc1cc(C)c(CNc2ncnc3ccsc23)c(=O)[nH]1 | 1.6
30 | O=C(c1cnc(-c2ccccc2)s1)N1CCC2(CC1)OCCO2 | -4.517
31 | CN1C[C@H]2N(c3ncccn3)CCC[C@@]2(C(=O)NCC2CC2)C1.O=C(O)C(F)(F)F | 104.5
32 | Cc1c(C2SCC(=O)Nc3c2cnn3C(C)(C)C)cnn1C (stereo unspecified) | 122.6
33 | O=C(O)C(F)(F)F.O=C(O)C(F)(F)F.O=C(O)C(F)(F)F.c1cnc(NC[C@H]2OC[C@@H]3CCN(Cc4nccs4)C[C@@H]32)nc1 | 101
34 | CCc1ccc(CN2CCN(C)c3ncccc3C2)o1.O=C(O)C(F)(F)F.O=C(O)C(F)(F)F | 45.7
35 | CO[C@H]1CN(Cc2ccc(C)o2)[C@@H]2CCCO[C@H]12.O=C(O)C(F)(F)F | -4.054
36 | O=C(O)C(F)(F)F.O=C(O)C(F)(F)F.c1ccc(O[C@H]2CO[C@@]3(CCCN(Cc4nccs4)C3)C2)nc1 | 12.82
37 | Cc1nc(COC[C@H]2CC[C@H]3NCC[C@H]3O2)cs1.Cl.Cl | -19.37
38 | Cc1noc(C)c1CN1C[C@H](OCC(=O)N(C)C)[C@H]2OCCC[C@H]21.O=C(O)C(F)(F)F | -4.98
39 | O=C(O)C(F)(F)F.O=C(O)C(F)(F)F.O=C(O)C(F)(F)F.c1ccc(CO[C@@H]2CO[C@@]3(CCN(Cc4ccccn4)C3)C2)nc1 | 19.79
40 | CC(C)c1nc(C2CCCNC2)no1.Cl (stereo unspecified) | -31.86
41 | COCCN1CCC12CCN(c1ncccn1)C2.O=C(O)C(F)(F)F (stereo unspecified) | -0.9151
42 | COCC(=O)NC(C)Cc1cccc(OC)c1 (stereo unspecified) | -11.91

Row | Compound | Percent Effect [%]
43 | O=C(CSc1ccccn1)N1CCN(CCO)[C@@H]2CS(=O)(=O)C[C@@H]21 | -2.402
44 | Cn1cc(C2SCC(=O)Nc3c2cnn3C(C)(C)C)cn1 (stereo unspecified) | 109.1
45 | CN(C)c1nccc(N(C)C2CCN(CC3CCOC3)CC2)n1 (stereo unspecified) | -1.947
46 | Cc1ccnc(CC(C)N(C)Cc2ccc3c(c2)OCCO3)c1 (stereo unspecified) | 2.178
47 | O=C(O)C(F)(F)F.O=C(O)C(F)(F)F.O=C(O)C(F)(F)F.c1cnc(NC[C@H]2OC[C@@H]3CCN(Cc4cccnc4)C[C@@H]32)nc1 | 106.3
48 | O=C(N[C@H]1COC[C@@H]1N1CCCC1)c1c[nH]nc1C1CCCCC1 | 3.503
49 | O=C(NC[C@H]1C[C@@H]2CCN1C[C@@H]2CN1CCCCC1)c1ccco1 | 3.904
50 | CC(C)(CNc1ccc(C#N)c(C(F)(F)F)c1)C(N)=O | -0.8311
51 | CCN1C[C@@H]2CN(Cc3cccs3)C[C@@H]2C1=O.O=C(O)C(F)(F)F | -3.908
52 | O=C(Nc1ccccc1)[C@H]1CN2CCC1C[C@@H]2Cn1cc(CO)nn1 (stereo partly specified) | -4.286
53 | Cc1ccc(-c2noc(CC[C@@H]3CCCN4CCCC[C@H]34)n2)nn1 | -24.46
54 | COCCn1cncc1CN1CCC(C(C)=O)(c2ccccc2)CC1 | -9.89
55 | Cc1n[nH]c2c1C(c1cnn(C)c1)SCC(=O)N2 (stereo unspecified) | 12.5
56 | O=S1(=O)N(c2ccccc2)C[C@@H](O)[C@]12CCNC2 | 103.1
57 | Clc1cc(CN2CCCN3CCCC3C2)c2ncccc2c1 (stereo unspecified) | -2.153
58 | Oc1ccc(N2CCN(Cc3ccc(F)cc3Br)CC2)cc1 | 1.788
59 | CN(C)CCOCc1cncc2c1CCN(C1CCOC1)C2.O=C(O)C(F)(F)F.O=C(O)C(F)(F)F.O=C(O)C(F)(F)F (stereo unspecified) | 106.1
60 | c1cncc(CN2CCC3(CCCN(c4nncs4)C3)C2)c1 (stereo unspecified) | 3.767
61 | CC1=N[C@@]2(CC[C@@H]3CN(CC(C)C)C[C@@H]32)C(=O)N1 | -12.28
62 | Cc1cccnc1CC(C)NC1CCSCC1 (stereo unspecified) | -10.51
63 | CC(=O)C1(c2ccccc2)CCN(C(=O)C2CNCCO2)CC1 (stereo unspecified) | 2.674

Row | Compound | Percent Effect [%]
64 | CCc1ccc(CN2C[C@H](OC)[C@H]3COC[C@H]32)o1.O=C(O)C(F)(F)F | 106.4
65 | CCc1ocnc1C(=O)N1CCC2(CC1)OCC(C)O2 (stereo unspecified) | -17.17
66 | COCCN1C[C@@H]2COC[C@@H](CC(=O)NCc3cccnc3)[C@@H]2C1.O=C(O)C(F)(F)F.O=C(O)C(F)(F)F | 24.5
67 | Cc1ccc([C@]2(O)CC[C@H]3CN(Cc4cccnc4)C[C@H]32)nc1 | 129.8
68 | Cc1cnc(N2C[C@H]3CCN(CC4CC4)C[C@H]3C2)nc1.O=C(O)C(F)(F)F | 15.24
69 | CCOCC(O)CN1CCN(C(=O)Cc2ccc(C)nc2)CC1 (stereo unspecified) | -10.97
70 | O=C1CCCN1CCN1CC=C(c2cnn(C3CCS(=O)(=O)C3)c2)CC1 (stereo unspecified) | -11.25
71 | Cc1cccc(CN2CC[C@H]3[C@H]2CCN3C(=O)c2cnn(C)c2)n1.O=C(O)C(F)(F)F.O=C(O)C(F)(F)F | -8.772
72 | COc1ncccc1CN1C[C@@H]2OCCN(CCN(C)C)[C@@H]2C1.O=C(O)C(F)(F)F.O=C(O)C(F)(F)F.O=C(O)C(F)(F)F | 17.28
73 | Cc1nc(CN2CCC3(C2)CN(C(=O)c2conc2C)C3)cs1 | 97.08
74 | COCCCN1CCCC12CCN(Cc1cccnc1OC)CC2.O=C(O)C(F)(F)F.O=C(O)C(F)(F)F | -1.56
75 | CSC1(CNC(=O)NC(C)Cc2cccc(F)c2)CCOCC1 (stereo unspecified) | -4.564
76 | O=C(CCc1nccs1)N1CCC(C(=O)O)(c2ccccc2)CC1 | 4.146
77 | O=C(O)C(F)(F)F.c1cnc(N2CCO[C@@H]3CN(Cc4ccoc4)C[C@@H]3C2)nc1 | 98.59
78 | CCn1ccnc1CN1CCCN(C(=O)Cc2ccc(C)s2)CC1 | 99.83
79 | O=C(O)C(F)(F)F.O=C(O)C(F)(F)F.O=C([C@H]1CN(Cc2cccnc2)C[C@H]2OCC[C@@H]12)N1CCCO1 | -1.635
80 | CCc1ncc(CN(CCc2ccccc2)Cc2cccs2)cn1.O=C(O)CC(O)(CC(=O)O)C(=O)O | 50.24
81 | Cc1noc(C)c1CN1CC[C@H]2O[C@@H](C(=O)N3CCCC3)CC[C@H]21.O=C(O)C(F)(F)F | 9.45
